The text below walks through data of PubChem BioAssay (NCATS).

The structures appear in SMILES notation. Several values for one entry are separate records, joined by “and”; a condition that tells them apart may be missing. Equal entries are not always repeated. Inconclusive results are not listed. Unmarked numbers belong to inactive results. Activity calls are given as the source filed them. Calls follow the shape of the dose curve; as a rule, active = well fitted cell-killing curve with a large enough effect; inconclusive = small, poorly fitted or top-dose-only effect, or effect the other way; inactive = no such curve, though single readings can be large or run the other way.
Potency is read from the fitted curve at half-maximal effect.

The first assay can be described thus: Viability qHTS for spleen associated tyrosine kinase inhibitor (SYKi) naive MV4-11 cells (AID 1963823). Also: nearly all actives have a fitted effect of over 40% in size. As to conditions: MV4-11 AML viability, CellTiter-Glo luminescence, 72 h; series mostly up to 45 µM; viability (% of control): at the top concentration. Put shortly: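 Luminescence from CellTiter-Glo, developed 10 min at room temperature, gave viability of MV4-11 cells never exposed to SYK inhibitor. Cells (500/well) had been incubated with compounds for 72 hr under standard culture conditions.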
(In general: qHTS replaces the single test concentration by a dilution series.)
With `C/C=C1\[C@H](O[C@@H]2O[C@H](CO)[C@@H](O)[C@H](O)[C@H]2O)OC=C(C(=O)OC)[C@H]1CC(=O)O`, the “viability (% of control)” value was 51.5% [at 17.3 µM].

For the compound `O=C(COc1ccc(C(=O)c2ccccc2)cc1)NC1CCN(Cc2ccccc2)CC1`, the Potency is 9.2 µM (active).

With `COc1cc(CCO)ccc1O[C@@H]1O[C@H](CO)[C@@H](O)[C@H](O)[C@H]1O`, the “viability (% of control)” value was 85.9%.

For `C=C(C)[C@@H]1CC[C@]2(C(=O)O)CC[C@]3(C)C(CCC4[C@]5(C)C(CC[C@]43C)C(C)(C)[C@@H](O)[C@@H]5C(=O)O)C12` (stereo partly specified), the “viability (% of control)” value was 85.4% [at 17.3 µM].

Turning to `O=C(/C=C/c1ccccc1)OC[C@H]1O[C@@H](OC(=O)c2cc(O)c(O)c(O)c2)[C@H](O)[C@@H](O)[C@@H]1O`, the “viability (% of control)” value was 86% [at 17.3 µM].

For the compound `CCOc1nc2c(N)ncnc2n1CC`, the “viability (% of control)” value was 51.1%.

`CC(=O)C12OC(C)(C)OC1CC1C3CCC4=CC(=O)C=CC4(C)C3(F)C(O)CC12C` (stereo unspecified): the “viability (% of control)” value was 121%.

As to `C/C=C1/CC2C(=O)Nc3cc(O)c(OC)cc3C(=O)N2C1` (stereo unspecified), the Potency was 16.1 µM (active).

As for `CN(C)c1cc2c(Nc3ccc4c(cnn4Cc4ccccc4)c3)ncnc2cn1`, the Potency was 8.2 µM (active).

In the case of `COc1cc(O[C@@H]2O[C@H](CO[C@H]3OC[C@](O)(CO)[C@H]3O)[C@@H](O)[C@H](O)[C@H]2O)cc(OC)c1O`, the “viability (% of control)” value is 90.4% [at 17.3 µM].

For the compound `CC(=O)NCCCCn1c2c(c3ccccc31)C(=O)NCC2`, the “viability (% of control)” value is 61.9%.

Another assay can be described thus: Viability qHTS for spleen associated tyrosine kinase inhibitor (SYKi) drug resistant MV4-11 cells (AID 1963824). Also: nearly all actives have a fitted effect of over 35% in size. Particulars: SYKi-resistant MV4-11 viability, CellTiter-Glo, 72 h; series mostly up to 45 µM; viability, % of control: at the top concentration. Put shortly: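 SYK-inhibitor-resistant MV4-11 AML cells were seeded at 500 per well onto compound and cultured 72 hours (37 °C, 5% CO2). CellTiter-Glo was then added, and after 10 min at room temperature, luminescence gave viability.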
Take `COc1ccc(C(O)C(C)OC2OC(CO)C(O)C(O)C2O)cc1` (stereo unspecified): the “viability, % of control” value was 105%.

On to `O=C(O[C@H]1[C@@H]2C=CO[C@@H](O[C@@H]3O[C@H](CO)[C@@H](O)[C@H](O)[C@H]3O)[C@@H]2[C@@]2(CO)O[C@@H]12)c1ccc(O)cc1`, for which the “viability, % of control” value was 93.9% [at 17.3 µM].

With `CC(=O)O[C@H]1[C@H](O[C@H]2[C@@H]3C=CO[C@@H](O[C@@H]4O[C@H](CO)[C@@H](O)[C@H](O)[C@H]4O)[C@@H]3[C@@]3(CO)O[C@@H]23)O[C@@H](C)[C@H](OC(=O)/C=C/c2ccccc2)[C@H]1OC(=O)/C=C/c1ccccc1`, the viability, % of control is 83.3% [at 9.25 µM].

Turning to `O=C(OC[C@H]1O[C@H](O[C@H]2CO[C@H](CO)[C@@H](O)[C@@H]2O)[C@H](O)[C@@H](O)[C@H]1O)c1ccccc1`, the “viability, % of control” value is 75.6% [at 17.3 µM].

Consider `CCN=C1N[C@@H]2[C@@H](O)[C@H](O)[C@@H](CO)O[C@@H]2S1`, for which the “viability, % of control” value is 93.4%.

Take `CC(O)/C=C/C1(O)C(C)C(O[C@@H]2O[C@H](CO)[C@@H](O)[C@H](O)[C@H]2O)C(O)CC1(C)C` (stereo partly specified): the “viability, % of control” value was 76.5% [at 17.3 µM].

For the compound `Cn1cnc2c(NCc3ccccc3)nc(NCCO)nc21`, the “viability, % of control” value was 86.6%.

Turning to `CC1=C(C)C(=O)OC(C(C)(O)C2CCC3C4CC=C5CC(OC6OC(COC7OC(CO)C(O)C(O)C7O)C(O)C(O)C6O)CC(O)C5(C)C4CCC32C)C1` (stereo unspecified), the “viability, % of control” value was 78% [at 17.3 µM].

With `C/C=C/C=C/[C@@H]1O[C@](O)([C@H](CC)C(=O)NC/C=C/C=C(\C)[C@@H](OC)[C@@H](C)C2OC(/C=C/C=C/C=C(\C)C(=O)c3c(O)cc[nH]c3=O)[C@H](O)[C@@H]2O)[C@H](O)[C@H](O)C1(C)C` (stereo partly specified), the Potency was 0.243 µM (active).

For `C=C1CCC[C@]2(C)CC/C(=C(/CO)C(=O)OC)C[C@@H]12`, the Potency is 14.6 µM (active).

On to `Cn1ncc2cc(-c3cnc(N)c(Cl)c3N3CCC4(CCNC4=O)CC3)ccc21`, for which the Potency is 2.59 µM (active) and 2.95 µM (active).

For `C=C1C(=O)O[C@@H]2C[C@@]3(C)CCC[C@H](C)C3=C[C@H]12`, the Potency is 7.31 µM (active).

Turning to `O=C(CO)[C@@H](O)[C@H](O[C@@H]1O[C@H](CO)[C@H](O)[C@H](O)[C@H]1O)[C@H](O)CO`, the “viability, % of control” value was 78.7%.

On to `COc1cc(C2Oc3c(OC)cc(CCCO)cc3C2CO)ccc1O[C@H]1O[C@H](C)[C@@H](O)[C@H](O)[C@@H]1O` (stereo partly specified), for which the “viability, % of control” value is 101% [at 17.3 µM].

Take `Cc1noc(C)c1-c1cc(O)cc(C(O)c2ccccc2)c1` (stereo unspecified): the Potency is 1.46 µM (active).

For the compound `CC(=O)OC1C(O)C(C)(O)C(/C=C/C(=O)O)C2(C)CCCC(C)(C)C12` (stereo unspecified), the “viability, % of control” value is 72.2%.

Consider `CC1=CC(=O)C2C(C)(C)CCC[C@]2(C)[C@H]1CO` (stereo partly specified), for which the “viability, % of control” value was 77.2%.

Regarding `CC1=C(C)C(=O)OC(C(C)C2CCC3C4CC=C5CC(OC6OC(COC7OC(CO)C(O)C(O)C7O)C(O)C(O)C6O)CC(O)C5(C)C4CCC23C)C1` (stereo unspecified), the “viability, % of control” value was 65.7% [at 17.3 µM].

With `COc1c2cc(c(O[C@@H]3O[C@H](CO)[C@@H](O)[C@H](O)[C@H]3O)c1OC)CCCCC(O)CCc1ccc(O)c-2c1` (stereo partly specified), the “viability, % of control” value was 71.9% [at 17.3 µM].

As to `CC[C@@H](Nc1c(Nc2cccc(C(=O)N(C)C)c2O)c(=O)c1=O)c1ccc(C)o1`, the “viability, % of control” value was 69.7%.

For `Oc1cccc(-c2nc(N3CCOCC3)c3sccc3n2)c1`, the Potency was 2.06 µM (active).

Take `C=C[C@H](/C=C\c1ccc(O)cc1)c1ccc(O)cc1`: the Potency is 18.4 µM (active).

Consider `C=C1CC2[C@@]3(C)C=CC(=O)C(C)(C)C3=C(O)C(=O)[C@@]2(C)C2(C(=O)OC)C(=O)C(C)OC(=O)[C@@]12C` (stereo partly specified), for which the Potency was 10 µM (active).

For `C[C@@H](CC[C@@H]1[C@@]2(C)CCCC(C)(C)C2CC[C@@]1(C)O)CC(=O)O` (stereo partly specified), the “viability, % of control” value is 81.9%.

As for `CC1(C)CC[C@]2(C(=O)O[C@@H]3O[C@H](CO)[C@@H](O)[C@H](O)[C@H]3O)CC[C@]3(C)C(=CCC4[C@@]5(C)CC[C@H](O[C@@H]6O[C@H](C(=O)O)[C@@H](O[C@@H]7O[C@H](CO)[C@@H](O)[C@H](O)[C@H]7O)[C@H](O)[C@H]6O[C@@H]6O[C@H](CO)[C@@H](O)[C@H](O)[C@H]6O)C(C)(C)C5CC[C@]43C)C2C1` (stereo partly specified), the viability, % of control was 104% [at 9.25 µM].

`Cc1cc2nc(NCCCO)n(CC(=O)c3cc(C(C)(C)C)c(O)c(C(C)(C)C)c3)c2cc1C`: the Potency is 8.2 µM (active).

For the compound `O=S(=O)(Cc1ccccc1)Nc1ccc(-c2ccc3c(cnn3-c3ccc(F)cc3)c2)c(C(F)(F)F)c1`, the Potency is 20.6 µM (active).

Take `C=C1CC23CC1CCC2C12OC(=O)C(C)(CCC1O)C2C3C(=O)O` (stereo unspecified): the “viability, % of control” value is 66.5%.

Regarding `Cc1cn(-c2cc(NC(=O)c3ccc(C)c(Nc4nccc(-c5cnccn5)n4)c3)cc(C(F)(F)F)c2)cn1`, the Potency entry was “inactive”.

On to `C/C=C1\[C@H](O[C@@H]2O[C@H](CO)[C@@H](O)[C@H](O)[C@H]2O)OC=C(C(=O)OC)[C@H]1CC(=O)O`, for which the “viability, % of control” value was 62.2% [at 17.3 µM].

Consider `O=C(COc1ccc(C(=O)c2ccccc2)cc1)NC1CCN(Cc2ccccc2)CC1`, for which the Potency is 7.31 µM (active).

In the case of `COc1cc(CCO)ccc1O[C@@H]1O[C@H](CO)[C@@H](O)[C@H](O)[C@H]1O`, the “viability, % of control” value was 104%.

In the case of `C=C(C)[C@@H]1CC[C@]2(C(=O)O)CC[C@]3(C)C(CCC4[C@]5(C)C(CC[C@]43C)C(C)(C)[C@@H](O)[C@@H]5C(=O)O)C12` (stereo partly specified), the “viability, % of control” value was 87.1% [at 17.3 µM].

Take `O=C(/C=C/c1ccccc1)OC[C@H]1O[C@@H](OC(=O)c2cc(O)c(O)c(O)c2)[C@H](O)[C@@H](O)[C@@H]1O`: the “viability, % of control” value is 98.4% [at 17.3 µM].

Consider `CCOc1nc2c(N)ncnc2n1CC`, for which the “viability, % of control” value is 69.8%.

For the compound `CC(=O)C12OC(C)(C)OC1CC1C3CCC4=CC(=O)C=CC4(C)C3(F)C(O)CC12C` (stereo unspecified), the “viability, % of control” value was 96.7%.

As for `C/C=C1/CC2C(=O)Nc3cc(O)c(OC)cc3C(=O)N2C1` (stereo unspecified), the Potency is 14.3 µM (active).

`CN(C)c1cc2c(Nc3ccc4c(cnn4Cc4ccccc4)c3)ncnc2cn1`: the Potency is 9.2 µM (active).

For `COc1cc(O[C@@H]2O[C@H](CO[C@H]3OC[C@](O)(CO)[C@H]3O)[C@@H](O)[C@H](O)[C@H]2O)cc(OC)c1O`, the “viability, % of control” value was 92.1% [at 17.3 µM].

For `CC(=O)NCCCCn1c2c(c3ccccc31)C(=O)NCC2`, the “viability, % of control” value is 73%.
